# Measurements: PubChem BioAssay AID540317 (National Center for Advancing Translational Sciences (NCATS), 2011)
# Out of some 390,000 compounds screened, about 2,200 (0.56%) were called active. Inconclusive results (about 3%) are left out. The call rests on the fitted dose curve; in most records, active means well fitted inhibition curve with a large enough effect; inconclusive means small, poorly fitted or top-dose-only effect; inactive means no such curve, though single readings can be large or run the other way. The entries come from a sample that favours actives as a whole. Where a call stands in place of a potency, no number is given.
# Biological target: Chromobox protein homolog 1 (Homo sapiens) (UniProt P83916)
# Experiment: HTS for Inhibitors of HP1-beta Chromodomain Interactions with Methylated Histone Tails; further: nearly all actives have a fitted effect of over 70% in size
# Conditions: AlphaScreen HP1-beta / biotin-H3K9me3 peptide binding; series mostly up to 114 µM
# Method in brief: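 HP1-beta protein (50 nM final) preincubated 30 min at room temperature with biotinylated H3(1-18)K9me3 peptide (50 nM) in PBS pH 7.4, 0.01% Tween-20, then compound added for 30 min. AlphaScreen streptavidin donor/nickel chelate acceptor beads (10 ug/mL final), 30 min dark, luminescence read.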
# Potency means the concentration at half of the fitted maximal effect.
# Sequence of Chromobox protein homolog 1 (Homo sapiens) (P83916 whole entry, looked up): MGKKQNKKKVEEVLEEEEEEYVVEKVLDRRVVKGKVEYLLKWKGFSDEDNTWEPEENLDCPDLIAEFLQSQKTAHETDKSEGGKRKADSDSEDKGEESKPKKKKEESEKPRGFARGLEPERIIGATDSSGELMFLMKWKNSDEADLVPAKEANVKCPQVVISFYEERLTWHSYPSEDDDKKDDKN
row,SMILES,Potency
1,Oc1ccc(Br)cc1C1C=C(c2ccc3c(c2)OCO3)NC(c2ccc(Cl)cc2)N1 (stereo not given),inactive
2,COc1ccc(N2CCN(C(=O)c3cccs3)CC2)cc1,inactive
3,CCCNC(=O)C1CCN(c2nc3ccc(C)cc3[nH]2)CC1,inactive
4,Cc1ccc(-c2ccc(CCC(=O)O)n2-c2ccc(C(N)=O)cc2)cc1,inactive
5,Cc1c(S(=O)(=O)NCc2ccccc2)c(=O)n(C)c(=O)n1C,inactive
6,Cc1cc(C)cc(NC(=O)c2cnc3sc(N4CCCC4)nn3c2=O)c1,inactive
7,CCN1C(=O)c2ccccc2Sc2ccc(NC(=O)Cc3ccc(OC)cc3)cc21,inactive
8,CC(C)(C)C1C/C(=C/c2ccco2)C(=O)/C(=C/c2ccco2)C1 (stereo not given),39.8 µM (active)
9,CCOc1ccc(C2C(C(=O)Nc3ccc(Cl)cc3)=C(C)Nc3nc(C(F)(F)F)nn32)cc1 (stereo not given),inactive
10,CC(C)Cn1c(=O)c2ccccc2n2c(CCC(=O)N3CCN(c4cccc(Cl)c4)CC3)nnc12,inactive
11,COC(=O)/C=C\C(=O)Nc1cccc([N+](=O)[O-])c1,10 µM (active)
12,S=C(Nc1ccc(Cl)cc1Cl)N1CCCC1,inactive
13,Cc1cccc(C)c1-n1c(C)cc(/C=C2\C(=O)NN(c3ccccc3)C2=O)c1C,15.8 µM (active)
14,CCOc1ccc(CNC(=O)Cn2cc3c(n2)-c2c(oc(C(=O)N4CCCC4)c2C)CC3)cc1,inactive
15,Cc1n[nH]c(=O)n1-c1ccc(Oc2ccccc2)cc1,inactive
16,CC(=O)OCC(NC(=O)C(Cc1ccccc1)NC(=O)OC(C)(C)C)C1OC(n2ccc(=O)[nH]c2=O)C(OC(C)=O)C1OC(C)=O (stereo not given),inactive
17,Cc1c(Cl)cccc1NC(=O)C(=O)NCCc1csc2nc(-c3ccccc3F)nn12,inactive
18,CCOC(=O)c1cc2c(=O)n3ccccc3nc2n(CC2CCCO2)c1=NC(=O)c1ccccc1F (stereo not given),inactive

row,SMILES,Potency
1,CCC(=O)N1CCc2cc(S(=O)(=O)NC(CC(C)C)C(=O)NCCc3cccc(C)c3)ccc21 (stereo not given),inactive
2,COc1ccc(-c2nc(SCC(=O)N3CCCCC3C)n[nH]2)cc1 (stereo not given),inactive
3,CN1/C(=c2/s/c(=C3/C(=O)N(c4ccccc4)NC3=Nc3ccccc3)n(C)c2=O)C(C)(C)c2ccccc21,28.2 µM (active)
4,Nc1ccc2[nH]c(=S)sc2c1,28.2 µM (active)
5,Cc1cc2c(cc3c(SCc4cccc(Cl)c4)nnc(C)n32)o1,inactive
6,COCCCn1c(SCC(=O)Nc2ccccc2)nnc1-c1ccncc1,inactive
7,Cc1ccc(NC(=O)C2CCN(S(=O)(=O)c3cc(-c4noc(C)n4)ccc3C)CC2)c(C)c1,inactive
8,Cc1ccc(Cl)cc1NC(=O)NC1COc2ccccc2C1 (stereo not given),inactive
9,CCN(CC)c1cc(NC2CCCCC2)c2c3c(onc13)-c1ccccc1C2=O,7.94 µM (active)
10,CN(Cc1ccccc1)C(=O)c1cn(C)c2ccc(S(=O)(=O)N(C)C3CCCCC3)cc2c1=O,inactive
11,O=C(CN1CCN(c2ccc(O)cc2)CC1)Nc1ccc(-c2ccccc2)cc1,79.4 µM (active)
12,O=C(NCCc1ccc(Cl)cc1)C1CCCN1C(=O)NCc1ccccc1 (stereo not given),inactive
13,CCCCNC(=S)N/N=C1\CCCCc2ccccc21,inactive
14,CCCSc1ncc(Cl)c(C(=O)Nc2c(C(=O)Nc3ccccc3)oc3ccccc23)n1,inactive
15,Cc1cccc(Nc2cc(C)nc(-n3nc(C)cc3C)n2)c1,inactive
16,CCOc1cccc(CC(=O)N2CCc3c([nH]c4ccccc34)C2c2ccc(F)cc2)c1OCC (stereo not given),inactive
17,COc1ccc(CCNc2ncnc3c2cnn3-c2ccc(C)cc2)cc1,inactive
